Source: publication PMC4336329 (PLoS ONE, 2015)
Hit rate of the full screen: of about 310,000 compounds, about 14,000 (4.5%) showed an effect of 50% or more. The effect is printed as a negative number. What follows is part of a selection rich in strong results, with near analogues and random picks from the rest.
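Also: peak tail current of the secondary pulse compared with the same well before compound.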

These molecules were tested against human ether-à-go-go-related gene (hERG) potassium channel (human, UniProt Q12809) (assay: primary screen, population patch clamp on CHO cells stably expressing hERG; higher = less effect of the substance).
Sequence of human ether-à-go-go-related gene (hERG) potassium channel (Q12809 whole entry, looked up): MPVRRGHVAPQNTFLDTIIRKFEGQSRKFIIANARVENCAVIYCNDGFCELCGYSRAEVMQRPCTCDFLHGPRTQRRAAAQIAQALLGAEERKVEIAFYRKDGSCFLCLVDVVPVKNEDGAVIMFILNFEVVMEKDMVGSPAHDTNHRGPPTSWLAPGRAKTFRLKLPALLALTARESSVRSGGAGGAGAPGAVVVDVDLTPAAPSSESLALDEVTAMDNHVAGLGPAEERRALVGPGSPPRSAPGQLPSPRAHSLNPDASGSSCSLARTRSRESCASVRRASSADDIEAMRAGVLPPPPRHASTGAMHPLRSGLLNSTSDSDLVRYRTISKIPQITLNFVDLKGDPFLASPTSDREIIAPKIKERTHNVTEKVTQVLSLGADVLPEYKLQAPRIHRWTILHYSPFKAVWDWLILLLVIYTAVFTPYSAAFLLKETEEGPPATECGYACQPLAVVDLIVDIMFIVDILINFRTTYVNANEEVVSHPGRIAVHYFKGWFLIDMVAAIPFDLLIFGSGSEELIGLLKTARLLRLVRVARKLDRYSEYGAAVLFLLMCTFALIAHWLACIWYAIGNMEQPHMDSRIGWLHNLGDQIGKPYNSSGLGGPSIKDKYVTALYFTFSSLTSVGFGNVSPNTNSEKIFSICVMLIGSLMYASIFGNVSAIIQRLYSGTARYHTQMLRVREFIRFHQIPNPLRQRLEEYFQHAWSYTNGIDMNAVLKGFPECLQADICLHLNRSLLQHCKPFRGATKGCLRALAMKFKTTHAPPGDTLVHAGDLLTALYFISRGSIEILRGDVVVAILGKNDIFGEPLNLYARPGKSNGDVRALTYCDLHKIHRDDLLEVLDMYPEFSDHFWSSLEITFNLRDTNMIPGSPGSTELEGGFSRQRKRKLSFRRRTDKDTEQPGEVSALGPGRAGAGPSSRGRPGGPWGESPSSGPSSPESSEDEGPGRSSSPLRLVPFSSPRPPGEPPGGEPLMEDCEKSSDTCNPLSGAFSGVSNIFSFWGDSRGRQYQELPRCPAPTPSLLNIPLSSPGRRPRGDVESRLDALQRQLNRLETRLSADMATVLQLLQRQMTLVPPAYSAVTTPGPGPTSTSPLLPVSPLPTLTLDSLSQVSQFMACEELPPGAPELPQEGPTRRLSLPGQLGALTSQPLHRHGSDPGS
`Cc1ccc(-n2nnnc2SC(C)C(=O)Nc2ccc(Cl)cn2)cc1` (stereo not shown) was tested, and the “hERG current change (%, negative = inhibition) at 10uM” value was -22.1%.
With `CC(C)(C)c1cc(=O)[nH]c(SCc2ccccc2)n1` the “hERG current change (%, negative = inhibition) at 10uM” value was 17.3%.
For `O=C(COc1ccccc1)NCc1n[nH]c(=S)n1-c1ccccc1`, the “hERG current change (%, negative = inhibition) at 10uM” value was 17.5%.
For `CC(=O)Oc1ccc2nc(-c3ccc(Br)o3)oc(=O)c2c1`, the “hERG current change (%, negative = inhibition) at 10uM” value was 21.5%.
For `N#Cc1ccccc1OCc1nnc(-c2ccccc2Br)o1`, the “hERG current change (%, negative = inhibition) at 10uM” value was 14.1%.
For `COc1ccc(/C=C2\SC(=S)N(NS(=O)(=O)c3ccccc3)C2=O)c(OC)c1`, the “hERG current change (%, negative = inhibition) at 10uM” value was -33.1%.
In the case of `Cc1ccc(C)c(N2CCN(CC(=O)Nc3ccc([N+](=O)[O-])cc3C(=O)Nc3ccccc3F)CC2)c1`, the “hERG current change (%, negative = inhibition) at 10uM” value is reported as -18%.
With `CNCCc1ccc(O)c(O)c1.Cl` the “hERG current change (%, negative = inhibition) at 10uM” value was 12.7%.
For `CCN(CC(=O)Nc1ccc(OC)cc1)CC(=O)Nc1ccc(Cl)cc1F`, the “hERG current change (%, negative = inhibition) at 10uM” value was -6.34%.
For `Cc1cc(C)c(NC(=O)CSc2nnc(-c3ccncc3)n2Cc2ccco2)c(Cl)c1`, the “hERG current change (%, negative = inhibition) at 10uM” value was -52.7%.
In the case of `Cc1ccc(CN2CC(C(=O)Nc3ccc(S(=O)(=O)Nc4cc(C)nc(C)n4)cc3)CC2=O)cc1` (stereo not shown), the “hERG current change (%, negative = inhibition) at 10uM” value is reported as 15.6%.
With `O=C(O)c1cc(=O)c2cc(Cl)ccc2o1` the “hERG current change (%, negative = inhibition) at 10uM” value was 17.3%.
`Cc1cc(C)cc(N(C(=O)c2ccco2)C(C(=O)NC2CCCC2)c2ccncc2)c1` (stereo not shown) was tested, and the “hERG current change (%, negative = inhibition) at 10uM” value was 9.94%.
In the case of `CN(C)CCNC(=O)CN1C(=O)CSc2ccc(S(=O)(=O)N3CCCCC3)cc21`, the “hERG current change (%, negative = inhibition) at 10uM” value is reported as 12.5%.
With `Cc1ccc(C)c(NC(=S)NCCN(C2CCCCC2)C2CCCC2)c1` the “hERG current change (%, negative = inhibition) at 10uM” value was -68.5%.
With `CCc1ccc(OCC(=O)N2CCN(CC(=O)Nc3ccccc3Cl)CC2)cc1` the “hERG current change (%, negative = inhibition) at 10uM” value was -80.7%.
For `CN(C(=S)NC(=O)/C=C/c1ccc(F)cc1)C1CCCCC1`, the “hERG current change (%, negative = inhibition) at 10uM” value was 4.54%.
With `COC(=O)c1[nH]c2ccc(Cl)cc2c1NC(=O)CCN1CCOCC1` the “hERG current change (%, negative = inhibition) at 10uM” value was 2.71%.
For `CC(=O)c1ccc(NC(=O)CS(=O)(=O)c2cn(CC(=O)N3CCOCC3)c3ccccc23)cc1`, the “hERG current change (%, negative = inhibition) at 10uM” value was -58.6%.
In the case of `Cc1cc(=O)n(C)c(=O)n1CCCCCCOc1cccc([N+](=O)[O-])c1`, the “hERG current change (%, negative = inhibition) at 10uM” value is reported as -69.3%.
With `Cc1ccnc(NC(=O)C2CCN(S(=O)(=O)c3ccc4ccccc4c3)CC2)c1` the “hERG current change (%, negative = inhibition) at 10uM” value was 7.94%.
With `O=C(NCCc1ccccc1)C(NS(=O)(=O)c1cccc2nsnc12)c1ccccc1` (stereo not shown) the “hERG current change (%, negative = inhibition) at 10uM” value was -25.4%.
For `Cc1cccc(/C=N/NC(=O)C2CCCNC2=O)c1` (stereo not shown), the “hERG current change (%, negative = inhibition) at 10uM” value was 19%.
`Nc1ccc(C(=O)OCC(=O)NC2CCS(=O)(=O)C2)cc1[N+](=O)[O-]` (stereo not shown) was tested, and the “hERG current change (%, negative = inhibition) at 10uM” value was -3.78%.
In the case of `COc1cccc(C(=O)N2CCN(Cc3ccccc3[N+](=O)[O-])CC2)c1`, the “hERG current change (%, negative = inhibition) at 10uM” value is reported as -14.5%.
For `Cc1oc(-c2ccc(Cl)cc2)nc1CS(=O)CC(=O)NCc1ccccn1` (stereo not shown), the “hERG current change (%, negative = inhibition) at 10uM” value was -10.7%.
With `CC1(C)CC(=O)c2cc(OCC(=O)NCCN3CCOCC3)ccc2O1` the “hERG current change (%, negative = inhibition) at 10uM” value was 22.7%.
With `Cc1nnc(NC(=O)CN2CCN(Cc3ccccc3Cl)CC2)s1` the “hERG current change (%, negative = inhibition) at 10uM” value was 6.08%.
For `O=C(NCCCCNC(=O)c1ccccc1F)c1ccccc1F`, the “hERG current change (%, negative = inhibition) at 10uM” value was 14.8%.
In the case of `CCc1ccc(S(=O)(=O)NCCc2cn3cccc(C)c3n2)s1`, the “hERG current change (%, negative = inhibition) at 10uM” value is reported as -16.2%.
In the case of `CCN=C(Nc1ccc(Cl)cc1)c1cccnc1`, the “hERG current change (%, negative = inhibition) at 10uM” value is reported as -2.16%.
In the case of `Oc1c(Br)cc(Br)cc1C=Nc1ccc2c(c1)OCCO2`, the “hERG current change (%, negative = inhibition) at 10uM” value is reported as 14.9%.
`COc1ccc(C(=O)/C=C/Nc2cc(C)on2)cc1` was tested, and the “hERG current change (%, negative = inhibition) at 10uM” value was 3.9%.
With `CCCNC(=O)C(Cc1cccc(Cl)c1)NC(=O)c1ccc(C#N)cc1` (stereo not shown) the “hERG current change (%, negative = inhibition) at 10uM” value was -11%.
In the case of `CC1CCN(CC(=O)Nc2cccc([N+](=O)[O-])c2)CC1`, the “hERG current change (%, negative = inhibition) at 10uM” value is reported as 3.53%.
In the case of `Cc1cc(C)n(-c2cccc(CN3CCC(CO)(Cc4ccccc4)CC3)c2)n1`, the “hERG current change (%, negative = inhibition) at 10uM” value is reported as -58.1%.
For `COc1ccccc1CN(C)C(=O)c1ccccc1Sc1ccccc1C#N`, the “hERG current change (%, negative = inhibition) at 10uM” value was -25%.
For `O=C(CCCc1ccccc1)N1CCN(C2CCCCC2)CC1`, the “hERG current change (%, negative = inhibition) at 10uM” value was -70.8%.
For `Cc1cccc(CN2C(=O)[C@@H]3Cc4c([nH]c5ccccc45)C(C)(C)N3C2=O)c1`, the “hERG current change (%, negative = inhibition) at 10uM” value was -0.614%.
With `COc1ccc2c(CC(=O)OCC(=O)c3ccc(F)cc3)coc2c1` the “hERG current change (%, negative = inhibition) at 10uM” value was 6.5%.
With `O=C(NCC1CCCO1)c1cccc2ccccc12` (stereo not shown) the “hERG current change (%, negative = inhibition) at 10uM” value was 21.2%.
In the case of `CCCCOC(=O)CSc1nnc(-c2cc(OC)c(OC)c(OC)c2)o1`, the “hERG current change (%, negative = inhibition) at 10uM” value is reported as -11.9%.
For `Cc1cc(NC(=O)CSc2nnc(-c3cccnc3)n2C2CCCCC2C)no1` (stereo not shown), the “hERG current change (%, negative = inhibition) at 10uM” value was 3.83%.
In the case of `CCOCC(=O)Nc1cc([N+](=O)[O-])ccc1C`, the “hERG current change (%, negative = inhibition) at 10uM” value is reported as -2.36%.
With `CCOc1cc(CNCCc2ccccc2F)ccc1OC.O=C(O)C(=O)O` the “hERG current change (%, negative = inhibition) at 10uM” value was -42.1%.
For `Cc1cc(Cl)ccc1OCCCC(=O)NN`, the “hERG current change (%, negative = inhibition) at 10uM” value was 13.8%.
For `O=C(C1CCCCC1)N1CCC(O)(c2ccc(Cl)cc2)CC1`, the “hERG current change (%, negative = inhibition) at 10uM” value was -10.7%.
`CC(C)CCN1CCN(CC#Cc2ccccc2)CC1CCO` (stereo not shown) was tested, and the “hERG current change (%, negative = inhibition) at 10uM” value was -49.9%.
`Cc1nc(C(=O)O)nn1-c1ccc([N+](=O)[O-])cc1` was tested, and the “hERG current change (%, negative = inhibition) at 10uM” value was 2.84%.
`COc1ccc(N2CC(C(=O)Nc3nc4ccc(OC)cc4s3)CC2=O)cc1` (stereo not shown) was tested, and the “hERG current change (%, negative = inhibition) at 10uM” value was -58.8%.
In the case of `COC(=O)N/N=C/c1c[nH]c2ccccc12`, the “hERG current change (%, negative = inhibition) at 10uM” value is reported as 14.5%.
`CC(C)(CO)CN1CCC(n2nccc2NC(=O)C2CCCC2)CC1` was tested, and the “hERG current change (%, negative = inhibition) at 10uM” value was 11.4%.
For `Cn1c(CCN2CCCC2)nc2cc(NS(=O)(=O)c3ccc(Cl)cc3)ccc21`, the “hERG current change (%, negative = inhibition) at 10uM” value was -84%.
For `COc1ccc(S(=O)(=O)Cc2ccc(C(=O)N3CCN(c4ccc(Cl)cc4)CC3)o2)cc1`, the “hERG current change (%, negative = inhibition) at 10uM” value was -55.5%.
For `Cc1ccc(OCCCCN2CCC(C)CC2)c(Br)c1.O=C(O)C(=O)O`, the “hERG current change (%, negative = inhibition) at 10uM” value was -63.1%.
